According to PubChem BioAssay AID1745848 (National Center for Advancing Translational Sciences (NCATS), 2022):
The campaign covered roughly 2,100 compounds. About 940 (45%) were called active. Not shown: some 48% with an inconclusive outcome. Calls follow the shape of the dose curve; as a rule, active = well fitted inhibition curve with a large enough effect; inconclusive = small, poorly fitted or top-dose-only effect; inactive = no such curve, though single readings can be large or run the other way. The set was probably picked from earlier hits. The list shows a part of the results.

Test: Confirmatory qHTS for Inhibitors of ATXN expression; also: nearly all actives have a fitted effect of over 65% in size;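 as to activity change, negative = inhibition: 0% = DMSO vehicle wells and -100% = medium-only wells without cells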
Conditions: ATXN2-luciferase reporter cells, luminescence, 24 h; series mostly up to 11.5 µM; activity change, negative = inhibition: at the top concentration
Outline: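 Cells carrying ATXN2-luciferase reporter exposed 24 h at 37 C to compound. Viability then read by CellTiter-Fluor (25 uM GF-AFC, 30 min), followed by SteadyGlo luminescence; medium-only wells set 100% inhibition.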
Potency is read from the fitted curve at half-maximal effect.

Potency, active:
Cc1cc(SCC(=O)N/N=C/c2ccc(O)cc2O)nc2ccccc12 11.2 µM
CCc1ccc(N2CC(C(=O)N/N=C/c3cc([N+](=O)[O-])ccc3O)CC2=O)cc1 (stereo unspecified) 25.1 µM
CC(C)(CC(=O)N1CCN(c2ccc(Cl)cc2)CC1)CC1=NS(=O)(=O)c2ccccc2N1 2.51 µM
COc1cc(OC)c2cc(C(=O)N/N=C/c3cccc(OC)c3O)[nH]c2c1 3.55 µM
CCOc1ccc(S(=O)(=O)NCCC(=O)N2CC=C(c3ccccc3)CC2)cc1 12.6 µM
Cc1cnc(C(=O)NNC(=O)c2ccc(Br)cc2)cn1 25.1 µM
CCN(CC)c1nc(-c2ccccn2)nc(-c2ccccc2)c1C#N 7.08 µM
Cc1[nH]n(-c2cccc3ccccc23)c(=O)c1/C=N/NC(=O)c1cccc([N+](=O)[O-])c1 7.94 µM
Cc1cccc(NC(=O)CCC(=O)N/N=C/c2ccc(O)cc2O)c1 3.16 µM
Oc1c(C(c2ccccn2)N2CCC(Cc3ccccc3)CC2)cc(Cl)c2cccnc12 (stereo unspecified) 28.2 µM
COc1ccc(-c2nnc(NC(=O)c3ccc(S(=O)(=O)N4COCC4(C)C)cc3)o2)cc1 2.51 µM
COC(=O)c1ccc2c(c1)C(C)(C)C(/C=C/c1ccc(OC)c(OC)c1OC)=[N+]2C 3.55 µM
CCc1cc2c(N3CCN(c4nnc(CC)s4)CC3)ncnc2s1 3.55 µM
Cn1nnnc1Sc1ncnc2scc(-c3ccc[nH]3)c12 28.2 µM
Nc1cccc2nc3ccccc3cc12 7.94 µM
CC1CCN(Cc2c(C(=O)N/N=C/c3cc(Cl)ccc3O)nnn2-c2nonc2N)CC1 3.55 µM
Cc1ccc(C(C)C)c(OCc2ccc(C(=O)N/N=C/c3ccc(O)cc3O)cc2)c1 1.58 µM
CN(C)CCNc1cccc2sc3ccc(O)cc3c(=O)c12 28.2 µM
COc1ccc2c(-c3ccc(S(N)(=O)=O)cc3)c(-c3ccc(S(C)(=O)=O)cc3)sc2c1 28.2 µM
Cc1nnc(-c2ccccc2)c(=O)n1/N=C/c1c(O)ccc2ccccc12 10 µM
COc1ccccc1C(=O)NNC(=S)NC(=O)c1ccco1 6.31 µM
CCCC(=O)NC(c1ccc(OC)cc1)c1ccc2cccnc2c1O (stereo unspecified) 2.24 µM
C=CCn1c(CNc2ccc(C)cc2)nnc1SCC(=O)N/N=C/c1ccc(O)cc1O 10 µM
C[C@H]1O[C@@H](O[C@H]2[C@@H](O)C[C@H](O[C@H]3[C@@H](O)C[C@H](O[C@H]4CC[C@@]5(C)[C@H](CC[C@@H]6[C@@H]5C[C@@H](O)[C@]5(C)[C@@H](C7=CC(=O)OC7)CC[C@]65O)C4)O[C@@H]3C)O[C@@H]2C)C[C@H](O)[C@@H]1O 0.282 µM
CCc1cc(-c2nnn(CCC3COCCO3)c2CC)ccc1-c1cn(CCc2c[nH]c3ccccc23)nn1 (stereo unspecified) 8.91 µM
O=C(N/N=C/c1cc([N+](=O)[O-])ccc1O)c1c[nH]c2ccccc12 17.8 µM
Nc1c(C(=O)NCc2ccc(F)cc2)c2nc3ccccc3nc2n1CCCN1CCOCC1 3.16 µM
CCn1c2ccccc2c2cc(/C=N/NC(=O)c3ccncc3)ccc21 1.41 µM
O=C(NC1=CC(=O)c2ccccc2C1=O)c1ccccc1 14.1 µM
O=S(=O)([N-]c1nc2ccccc2nc1-[n+]1ccc(Cc2ccccc2)cc1)c1ccc(Br)s1 8.91 µM
O=C(N/N=C/c1c(O)ccc2ccccc12)c1cccc(C(F)(F)F)c1 1 µM
O=C(CSc1n[nH]c(-c2ccccn2)n1)Nc1ccc(F)cc1 8.91 µM
c1ccc(-c2nnc(-c3ccccn3)nc2NC2CCCCC2)cc1 1.12 µM
CCCCCCc1cc2cc(C(=O)Nc3ccccc3)c(=O)oc2cc1O 0.794 µM
CC(C)(C)c1ccc(Oc2ccc(N)cc2)cc1 2.24 µM
O=C(Nc1ccc(F)cc1)Nc1cc(OCC(F)(F)F)cc(OCC(F)(F)F)c1 3.55 µM
O=C(CNC(=O)c1ccc(F)cc1)N/N=C/c1cc(Br)ccc1OC(=O)/C=C/c1ccco1 15.8 µM
COc1cccc(N2CCN(c3nc(-c4ccccc4C)cc(=O)[nH]3)CC2)c1 0.398 µM
O=C(NC(Nc1ncc(S(=O)(=O)c2ccc([N+](=O)[O-])cc2)s1)(C(F)(F)F)C(F)(F)F)c1ccc(Cl)cc1 3.55 µM
CN(C(=O)c1cnc(N2CCN(c3ncccn3)CC2)c2ccccc12)c1ccc(Cl)cc1 28.2 µM
Nc1ccc(Oc2ccccc2-c2ccccc2)cc1 2 µM
COc1cccc2c1C(=N)c1c(O)c3c(c(O)c1C2=O)CC(O)(C(C)=O)CC3OC1CC(N)C(O)C(C)O1 (stereo unspecified) 0.224 µM
Cc1ccc(C)c(NC(=O)c2ccccc2NS(=O)(=O)c2cc([N+](=O)[O-])ccc2C)c1 2.51 µM
CCCCNC(=NCc1cccc(C(F)(F)F)c1)Nc1ccccc1 3.16 µM
COCCCNCCCOc1ccc(Cl)cc1C(C)(C)C 15.8 µM
CC(C)[C@H](CO)Nc1nc(NCc2ccc(S(N)(=O)=O)cc2)c2ncn(C(C)C)c2n1 2 µM
O=[N+]([O-])c1ccc(O)c(/C=N/Nc2ncnc3c2cnn3-c2ccccc2)c1 1.26 µM
CCc1ccc(-c2nc(CS(=O)CC(=O)NCc3ccco3)c(C)o2)cc1 (stereo unspecified) 0.398 µM
CCOC(=O)c1ccc(N=c2sc(C(=O)OC)cc(=O)n2-c2ccc(C(=O)OCC)cc2)cc1 3.98 µM
Cc1cc(C)cc(NC(=O)c2ccc([N+](=O)[O-])o2)c1 2.82 µM
O=C(CNc1ccc(F)cc1)N/N=C/c1c(O)ccc2ccccc12 3.16 µM
Cc1cc(Br)c(OCc2ccc(C(=O)N/N=C3\CC4CC=CC34)cc2)c(Br)c1 (stereo unspecified) 28.2 µM
CN1CCN(c2cc(-c3cc(O)c4ncccc4c3)ccn2)CC1 12.6 µM
C/C(=N\NC(=O)C1CCCN(S(=O)(=O)c2ccccc2)C1)c1ccccn1 (stereo unspecified) 0.794 µM
Cc1cc(N/N=C/c2ccccc2[N+](=O)[O-])nc(-n2nc(C)cc2C)n1 3.16 µM
CC(=O)N/N=C/c1cc(C(C)(C)C)cc(/C=N/NC(C)=O)c1O 2.82 µM
O=C(Nc1ccc(CN2CCCCC2)cc1)Nc1ccc(Br)cc1Cl 25.1 µM
CCn1c2ccccc2c2cc(/C=N/n3cnnc3)ccc21 1.58 µM
COc1cccc(CN(C)C(=O)CNC(=O)c2ccc(-c3ccccc3)cc2)c1OC 14.1 µM
CCCc1cc(=O)n2[nH]cc(-c3ccc(Cl)cc3)c2n1 2.82 µM
C=CCc1cccc(/C=N/NC(=O)CNc2ccccc2)c1O 2.82 µM
Cc1cc(Nc2cccc([N+](=O)[O-])c2)n2c(nc3ccccc32)c1C#N 1.12 µM
CCCCC(=O)NC(c1ccc(OC)c(OC)c1)c1ccc2cccnc2c1O (stereo unspecified) 2.82 µM
O=C(CCCN1C(=O)/C(=C/c2ccccc2Cl)SC1=S)Nc1ccccn1 11.2 µM
COc1cc(C(=O)N/N=C(\c2ccccc2)c2ccccn2)cc(OC)c1OC 0.355 µM
O=c1c2c(nc3c(-c4ccc(Cl)cc4)c[nH]n13)CCCC2 1.26 µM
Oc1c(CN2CCN(c3ccccc3)CC2)cc(Br)c2cccnc12 1.26 µM
CC1CCN(Cc2c(C(=O)N/N=C/c3ccccc3O)nnn2-c2nonc2N)CC1 1.78 µM
Cc1ccc(N2CC(C(=O)Nc3nccs3)CC2=O)cc1Cl (stereo unspecified) 2.24 µM
O=C(N/N=C\c1c(O)ccc2ccccc12)c1cncc(Br)c1 0.251 µM
Cc1ccc(NC(=O)CSc2n[nH]c(-c3ccccn3)n2)cc1 2.82 µM
O=C(C1CCCCC1)N1CCN(c2ccnc3cc(Cl)ccc23)CC1 3.98 µM
CCN1CCN(C(=S)c2ccc(-c3ccccc3)cc2)CC1 1.58 µM
Cc1cccn2c(=O)c3cc(C(=O)NCCN4CCOCC4)c(=N)n(Cc4ccc(F)cc4)c3nc12 7.08 µM
CCCC(=O)NC(c1ccc(C)cc1)c1ccc2cccnc2c1O (stereo unspecified) 1.58 µM
Cc1ccc(Nc2c(-c3ccccn3)nc3cc(C)ccn23)cc1 3.55 µM
COc1cccc2c1C(CO)N1C(C#N)C3CC(C(=O)O)C(C1C2)N3C (stereo unspecified) 0.282 µM
Cn1c(NCCN2CCCC2)nc2cc(-c3ccsc3)sc2c1=O 28.2 µM
CCc1ccccc1OCC(=O)Nc1nc(-c2cccnc2)cs1 14.1 µM
Cc1ccc(C)c(S(=O)(=O)N2CCN(c3ncnc4sccc34)CC2)c1 0.631 µM
NC(c1csc(Nc2nccc(C(F)(F)F)n2)n1)C1CCCCC1 (stereo unspecified) 3.55 µM
CC1=CC(C)(C)Nc2ccc(OC(=O)CN3C(=O)CCC3=O)cc21 3.55 µM
CCn1c(C)nc2cc(C(=O)N/N=C(\C)c3ccc(OC)cc3O)ccc21 15.8 µM

Activity change, negative = inhibition, inactive:
Cc1onc(-c2ccccc2)c1C(=O)Nc1ccc(S(=O)(=O)NC(C)(C)C)cc1 -20.4% [at 57.5 µM]
C(=N\NC(=Nc1ccccc1)c1ccccn1)/c1ccccn1 0.998% [at 57.5 µM]
Cc1ccc(C)n1-c1ccc(C(=O)N2CCC(C(N)=O)CC2)cc1 0.758%
COC(/C(=N/O)c1ccc(Cl)cc1)c1ccccc1 (stereo unspecified) -30% [at 57.5 µM]
COc1ccc(/C(N)=N/OC(=O)N2CCOCC2)cc1 -30.8%
COc1ccccc1NC(=S)NC(=O)c1ccc(Cn2cc(Br)cn2)cc1 -19.7% [at 57.5 µM]
CCCC(=O)Nc1ccc2nc(SCC(=O)N3CCCC3)sc2c1 4.06% [at 57.5 µM]
CCCCC(=O)N(CCOC)c1nnc(-c2ccccc2C)s1 -18.9% [at 57.5 µM]
